From PubChem BioAssay AID651705 (Broad Institute, 2012)
About 620 (52%) of roughly 1,200 compounds were called active. So high a share suggests a set chosen from earlier hits. Not all results are given here. Values without a mark were called inactive.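 How the source made its calls: active means every separate test run was called active for a drop in luminescence, with AC50 within twice the top valid dose (actives reach about 71 µM in these data); inconclusive means the separate test runs disagree in their calls; inactive means all runs inactive, including signal change in the wrong direction.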

assay: bead-based luminescence quenchers, dual-tagged ARNT – biochemical, AlphaScreen, cherry-pick, artefact control for ARNT-TACC3 interaction inhibitor project, dose response (AID 651705); settings: His-ARNT PASB-GST AlphaScreen artifact counter-screen; series mostly up to 68 µM; activity change, negative = signal decrease: at the top concentration;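 on activity change, negative = signal decrease: 0% = neutral control wells with protein and -100% = buffer without protein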

| SMILES | AC50 | activity change, negative = signal decrease |
| --- | --- | --- |
| Cn1c(-c2ccccc2)cnc1NC(=O)c1cc(-c2ccccc2)on1 | 40.5 µM (active) | – |
| COCCNC(=O)Cn1cc(C(=O)c2cccs2)c2ccccc21 | – | -2.7% |
| COc1cc(C2C(C#N)=C(N)Oc3n[nH]c(-c4ccccn4)c32)cc(OC)c1OC (stereo unspecified) | – | -7.09% |
| O=C(CSc1ccc(-c2ccccn2)nn1)Nc1ccccc1 | 10.4 µM (active) | – |
| Oc1ccc(Br)cc1/C=N/Nc1ccccn1 | 56.5 µM (active) | – |
| Cc1c(CC(=O)NCCCCCC(=O)O)c(=O)oc2cc3occ(-c4ccccc4)c3cc12 | – | -32.8% |
| O=C(CN1C(=O)COc2ccccc21)Nc1ccc(F)cc1 | 13.5 µM (active) | – |
| O=C(N[C@@H]1CC[C@H](CCn2cc(-c3ccccn3)nn2)O[C@@H]1CO)c1ccccc1 | 37.6 µM (active) | – |
| CCN(C(=O)Cc1nc(N)n[nH]1)C1(C(=O)Nc2ccccc2)CCCCC1 | – | -14.5% |
| Cc1c(NC(=O)CSc2cccc3cccnc23)c(=O)n(-c2ccccc2)n1C | 32.1 µM (active) | – |
| Oc1cccc(/C=N/Nc2ccc(Cl)nn2)c1O | 10.2 µM (active) | – |
| O=C(NCCCn1ccnc1)c1cc(-c2ccccc2)on1 | – | -4.56% [at 38 µM] |
| CCOC(=O)c1ccc(Nc2cc3ccccc3c(=O)[nH]2)cc1 | – | -19.3% |
| COC(=O)CC1=NN(c2nc(C)cc(C)n2)C(=O)C1 | – | 2.68% |
| O=S(=O)(c1ccccc1)N1C[C@@H]2[C@H](c3ccccc31)[C@H](CO)N2Cc1ccccn1 | 65.5 µM (active) | – |
| C/C(=N\NC(=O)Cc1ccc(Cl)cc1)c1ccccn1 | 59.3 µM (active) | – |
| COc1ccc(Cc2nnc(N/N=C/c3ccccc3O)[nH]c2=O)cc1OC | 6.44 µM (active) | – |
| CCN(CC)c1ccc(/C=N/NC(=O)c2cnccn2)c(O)c1 | – | -14.3% |
| CC(NC(=O)c1ccco1)C(=O)Nc1nc(-c2ccccn2)cs1 (stereo unspecified) | 31.7 µM (active) | – |
| O=C(CN1C(=O)C2C3C=CC(C3)C2C1=O)Nc1nc(-c2ccccn2)cs1 (stereo unspecified) | 47.6 µM (active) | – |
| CCn1cc(/C=C2/SC(=S)NC2=O)c(C)n1 | – | -7.76% |
| CC(=O)/C(=N\Nc1ccc(Cl)cc1Cl)Sc1cccc2cccnc12 | 7.85 µM (active) | – |
| C[C@@H]1CN([C@@H](C)CO)C(=O)c2cc(NS(=O)(=O)c3cccs3)ccc2O[C@H]1CN(C)CC1CCCCC1 | – | -5.29% [at 38 µM] |

| SMILES | AC50 | activity change, negative = signal decrease |
| --- | --- | --- |
| Cn1c(=NC(=O)c2cnccn2)sc2ccccc21 | – | -2.58% |
| Cc1c(CC(=O)NCC(=O)NCC(=O)O)c(=O)oc2cc3oc4c(c3cc12)CCCC4 | – | -7.24% |
| C[C@@H]1CN([C@H](C)CO)C(=O)Cc2cc(NC(=O)Nc3cccc4ccccc34)ccc2O[C@@H]1CN(C)Cc1ccc(C(=O)O)cc1 | – | -5.56% [at 38 µM] |
| CN(c1ccc(C(=O)N2CCc3ccccc3C2)cc1)S(C)(=O)=O | – | -2.85% |
| CCOC(=O)N1CCN(C(c2cccnc2)c2ccc3cccnc3c2O)CC1 (stereo unspecified) | 18 µM (active) | – |
| CCN(CC)CCOc1ccc2c(c1)C(=NNC(=O)c1ccccn1)c1cc(OCCN(CC)CC)ccc1-2 | 69.6 µM (active) | – |
| COc1ccc2ccccc2c1CNCc1ccccn1 | – | -24.4% |
| O=C(COc1ccccc1F)Nc1nc(-c2ccccn2)cs1 | 54.1 µM (active) | – |
| CCN(/N=C/c1ccccc1)c1cc(=O)n(C)c(=O)[nH]1 | – | 1.26% |
| c1ccc(-c2cn3c(n2)CCc2ccc4cccnc4c2-3)cc1 | – | -27.6% |
| Cc1ccccc1CSc1nnc(-c2ccccn2)n1N | – | -19.5% |
| CCOc1cc(N2CCOCC2)c(OCC)cc1NC(=O)COc1cccc2cccnc12 | 36.5 µM (active) | – |
| CC(C(=O)Nc1ccc(O)c(C(=O)O)c1)N1C(=O)/C(=C/c2cccs2)SC1=S (stereo unspecified) | – | -21.1% |
| c1ccc(-c2nnc(-c3ccccn3)nc2Nc2nc3ccccc3s2)cc1 | 1.9 µM (active) | – |
| O=S(=O)(N[C@@H]1CC[C@@H](CCn2cc(-c3ccccn3)nn2)O[C@@H]1CO)c1cccc(Cl)c1 | 41.9 µM (active) | – |
| Cc1ccc(S(=O)(=O)n2oc(=O)c(C3CCCCC3)c2N)cc1 | 42.3 µM (active) | – |
| Cc1ccc(NC(=O)c2cc(-c3ccccc3)on2)cn1 | – | 2.04% [at 38 µM] |
| CCN1CCN(C(c2cccnc2)c2cc(Cl)c3cccnc3c2O)CC1 (stereo unspecified) | 23.8 µM (active) | – |
| CC[C@]1(O)CC2CN(CCc3c([nH]c4ccccc34)[C@@](C(=O)OC)(c3cc4c(cc3OC)N(C=O)[C@H]3[C@@](O)(C(=O)OC)[C@H](OC(C)=O)[C@]5(CC)C=CCN6CC[C@]43[C@@H]65)C2)C1 (stereo partly specified) | – | -11% |
| O=C1c2cccc3cccc(c23)C(=O)N1CCCCCc1n[nH]c(=S)o1 | – | -29.9% |
| O=C(Nc1cnc2ccccc2c1)c1cc(-c2ccccc2)on1 | – | -4.59% [at 38 µM] |
| COc1ccccc1Nc1nc(N)nc(CN(C)C2CCCCC2)n1 | – | -22.6% |
| Oc1c(CN2CCN(c3ccc(F)cc3)CC2)cc(Cl)c2cccnc12 | 10.2 µM (active) | – |
